Data published in PMC5700166.

What follows are sequences tested against T1, GST-Dm-Relish (Drosophila melanogaster, UniProt Q94527 99-473) (assay: protein-binding microarray (PBM); PBM: ~300 nM protein, 6 mM HEPES pH 7.8, 80 mM KCl, 0.5 mM EDTA, 0.5 mM EGTA, 6% glycerol, 35 ng/ul poly-dIdC, 1% milk, 1 h, room temperature; Ap Aiptasia and Nv Nematostella (sea anemones) / Co Capsaspora / Aq Amphimedon (sponge) / Dm Drosophila / Hu human; RHD is the Rel homology domain; high values mean tight binding). Details: dsDNA, one strand shown.
T1 sequence: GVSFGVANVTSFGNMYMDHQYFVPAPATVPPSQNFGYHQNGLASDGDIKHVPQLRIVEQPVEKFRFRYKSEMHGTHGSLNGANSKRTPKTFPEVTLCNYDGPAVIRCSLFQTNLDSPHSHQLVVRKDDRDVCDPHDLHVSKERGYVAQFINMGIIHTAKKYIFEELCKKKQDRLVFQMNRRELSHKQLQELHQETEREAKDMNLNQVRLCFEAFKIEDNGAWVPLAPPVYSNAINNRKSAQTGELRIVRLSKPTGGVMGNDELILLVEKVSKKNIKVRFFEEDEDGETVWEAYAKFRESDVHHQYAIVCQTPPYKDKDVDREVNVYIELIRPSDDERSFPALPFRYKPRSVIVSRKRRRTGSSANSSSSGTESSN

**Q.** Which binding signal does the source give for “CCGATTAACATCAGGGATTCCCCTGATGTTAATCGGGTCTTGATTCGCTTGACGCTGCTG” here?
**A.** The binding signal was 11.2 z-score.

**Q.** “CCGATTAACATCAACACCCCCCTTGATGTTAATCGGGTCTTGATTCGCTTGACGCTGCTG” was tested. Which binding signal did it give?
**A.** Its binding signal is 5.23 z-score.

**Q.** How did the binding signal turn out when “CCGATTAACATCAGGGAACACCCTGATGTTAATCGGGTCTTGATTCGCTTGACGCTGCTG” was run?
**A.** Its binding signal is 8.18 z-score.

What follows are sequences tested against T2, GST-Aq-NF-kB (Amphimedon queenslandica, UniProt A9Y5G7 2-389) in the same assay as above. Details: dsDNA, one strand shown.
T2 sequence: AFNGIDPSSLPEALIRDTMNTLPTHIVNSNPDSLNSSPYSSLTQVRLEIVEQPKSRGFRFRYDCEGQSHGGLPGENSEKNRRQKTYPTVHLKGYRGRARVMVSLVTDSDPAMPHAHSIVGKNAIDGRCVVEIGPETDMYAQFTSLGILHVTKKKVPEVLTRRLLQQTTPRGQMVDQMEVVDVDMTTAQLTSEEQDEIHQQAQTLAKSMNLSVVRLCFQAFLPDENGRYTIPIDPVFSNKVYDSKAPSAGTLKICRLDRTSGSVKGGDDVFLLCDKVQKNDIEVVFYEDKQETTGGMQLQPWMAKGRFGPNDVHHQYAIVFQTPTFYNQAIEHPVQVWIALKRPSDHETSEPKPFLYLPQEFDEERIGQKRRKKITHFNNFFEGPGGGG

**Q.** With “CCGATTAACATCAGGGGAAGATATGATGTTAATCGGGTCTTGATTCGCTTGACGCTGCTG” as the sequence, how does the binding signal read?
**A.** Its binding signal is 6.09 z-score.

**Q.** “CCGATTAACATCAGAAAATCCCCTGATGTTAATCGGGTCTTGATTCGCTTGACGCTGCTG” was tested. Which binding signal did it give?
**A.** The binding signal was 8.95 z-score.

**Q.** Which binding signal does the source give for “CCGATTAACATCAGGATGCCCCCTGATGTTAATCGGGTCTTGATTCGCTTGACGCTGCTG” here?
**A.** The binding signal was 5.09 z-score.

**Q.** Which binding signal does the source give for “CCGATTAACATCAAATTTTCCCGTGATGTTAATCGGGTCTTGATTCGCTTGACGCTGCTG” here?
**A.** Its binding signal is 5.86 z-score.

**Q.** How did the binding signal turn out when “CCGATTAACATCAGGGGAGTTACTGATGTTAATCGGGTCTTGATTCGCTTGACGCTGCTG” was run?
**A.** Its binding signal is 5.17 z-score.

**Q.** How did the binding signal turn out when “CCGATTAACATCACGGGGGATTCTGATGTTAATCGGGTCTTGATTCGCTTGACGCTGCTG” was run?
**A.** Its binding signal is 6.51 z-score.

**Q.** For “CCGATTAACATCAATTATTCCCCTGATGTTAATCGGGTCTTGATTCGCTTGACGCTGCTG”, which binding signal is on record?
**A.** The binding signal was 5.63 z-score.

**Q.** Which binding signal does the source give for “CCGATTAACATCAGGGACTGCCCTGATGTTAATCGGGTCTTGATTCGCTTGACGCTGCTG” here?
**A.** Its binding signal is 7.19 z-score.

**Q.** Which binding signal does the source give for “CCGATTAACATCAGATTCCCCCATGATGTTAATCGGGTCTTGATTCGCTTGACGCTGCTG” here?
**A.** Its binding signal is 5.82 z-score.

**Q.** “CCGATTAACATCAAGAACTTCCCTGATGTTAATCGGGTCTTGATTCGCTTGACGCTGCTG” was tested. Which binding signal did it give?
**A.** The binding signal was 4.6 z-score.

**Q.** Which binding signal does the source give for “CCGATTAACATCAAATATCCCCATGATGTTAATCGGGTCTTGATTCGCTTGACGCTGCTG” here?
**A.** The binding signal was 4.67 z-score.

**Q.** How did the binding signal turn out when “CCGATTAACATCAGGGAATTTACTGATGTTAATCGGGTCTTGATTCGCTTGACGCTGCTG” was run?
**A.** The binding signal was 6.82 z-score.

**Q.** Which binding signal does the source give for “CCGATTAACATCAGCGATTCCCCTGATGTTAATCGGGTCTTGATTCGCTTGACGCTGCTG” here?
**A.** The binding signal was 4.44 z-score.

**Q.** “CCGATTAACATCAGAATATCCCCTGATGTTAATCGGGTCTTGATTCGCTTGACGCTGCTG” was tested. Which binding signal did it give?
**A.** Its binding signal is 5.85 z-score.

**Q.** For “CCGATTAACATCAGGGACTTTCATGATGTTAATCGGGTCTTGATTCGCTTGACGCTGCTG”, which binding signal is on record?
**A.** The binding signal was 6.22 z-score.

**Q.** With “CCGATTAACATCAGGGGGTTTGATGATGTTAATCGGGTCTTGATTCGCTTGACGCTGCTG” as the sequence, how does the binding signal read?
**A.** The binding signal was 4.09 z-score.

**Q.** With “CCGATTAACATCAAATTCCCCCCTGATGTTAATCGGGTCTTGATTCGCTTGACGCTGCTG” as the sequence, how does the binding signal read?
**A.** The binding signal was 7.65 z-score.

**Q.** With “CCGATTAACATCACTAAATCCCCTGATGTTAATCGGGTCTTGATTCGCTTGACGCTGCTG” as the sequence, how does the binding signal read?
**A.** Its binding signal is 5.34 z-score.

**Q.** With “CCGATTAACATCAGGAACTTCCCTGATGTTAATCGGGTCTTGATTCGCTTGACGCTGCTG” as the sequence, how does the binding signal read?
**A.** The binding signal was 7.58 z-score.

**Q.** For “CCGATTAACATCAAATTTCCCTATGATGTTAATCGGGTCTTGATTCGCTTGACGCTGCTG”, which binding signal is on record?
**A.** The binding signal was 6.3 z-score.

**Q.** With “CCGATTAACATCAGGGAAAACCCTGATGTTAATCGGGTCTTGATTCGCTTGACGCTGCTG” as the sequence, how does the binding signal read?
**A.** Its binding signal is 10.2 z-score.

**Q.** With “CCGATTAACATCAGGGGGAACGATGATGTTAATCGGGTCTTGATTCGCTTGACGCTGCTG” as the sequence, how does the binding signal read?
**A.** Its binding signal is 4.16 z-score.

**Q.** For “CCGATTAACATCAGGGAATTTGATGATGTTAATCGGGTCTTGATTCGCTTGACGCTGCTG”, which binding signal is on record?
**A.** The binding signal was 3.69 z-score.

**Q.** Which binding signal does the source give for “CCGATTAACATCAGGATCCCCCCTGATGTTAATCGGGTCTTGATTCGCTTGACGCTGCTG” here?
**A.** Its binding signal is 6.39 z-score.

**Q.** How did the binding signal turn out when “CCGATTAACATCAAATAAACCCCTGATGTTAATCGGGTCTTGATTCGCTTGACGCTGCTG” was run?
**A.** Its binding signal is 5.4 z-score.

**Q.** How did the binding signal turn out when “CCGATTAACATCAAATTCCCGCCTGATGTTAATCGGGTCTTGATTCGCTTGACGCTGCTG” was run?
**A.** The binding signal was 3.39 z-score.

**Q.** With “CCGATTAACATCACGAAACCCCCTGATGTTAATCGGGTCTTGATTCGCTTGACGCTGCTG” as the sequence, how does the binding signal read?
**A.** Its binding signal is 6.37 z-score.

**Q.** Which binding signal does the source give for “CCGATTAACATCAGGGAAAATTATGATGTTAATCGGGTCTTGATTCGCTTGACGCTGCTG” here?
**A.** The binding signal was 6.77 z-score.

**Q.** Which binding signal does the source give for “CCGATTAACATCACTGGATTCCCTGATGTTAATCGGGTCTTGATTCGCTTGACGCTGCTG” here?
**A.** Its binding signal is 2.82 z-score.

**Q.** How did the binding signal turn out when “CCGATTAACATCAGGGAAACTAATGATGTTAATCGGGTCTTGATTCGCTTGACGCTGCTG” was run?
**A.** The binding signal was 3.45 z-score.

**Q.** Which binding signal does the source give for “CCGATTAACATCAAGCAATCCCCTGATGTTAATCGGGTCTTGATTCGCTTGACGCTGCTG” here?
**A.** Its binding signal is 4.53 z-score.

**Q.** How did the binding signal turn out when “CCGATTAACATCAGGGGATTGTATGATGTTAATCGGGTCTTGATTCGCTTGACGCTGCTG” was run?
**A.** The binding signal was 5.12 z-score.

**Q.** How did the binding signal turn out when “CCGATTAACATCACTATATCCCCTGATGTTAATCGGGTCTTGATTCGCTTGACGCTGCTG” was run?
**A.** Its binding signal is 2.75 z-score.

**Q.** Which binding signal does the source give for “CCGATTAACATCAAGTTCCCCCATGATGTTAATCGGGTCTTGATTCGCTTGACGCTGCTG” here?
**A.** Its binding signal is 5.56 z-score.

**Q.** With “CCGATTAACATCAAGGGTGGGAATGATGTTAATCGGGTCTTGATTCGCTTGACGCTGCTG” as the sequence, how does the binding signal read?
**A.** Its binding signal is 2.63 z-score.

**Q.** For “CCGATTAACATCAGAGCTCCCCCTGATGTTAATCGGGTCTTGATTCGCTTGACGCTGCTG”, which binding signal is on record?
**A.** Its binding signal is 3.98 z-score.

**Q.** Which binding signal does the source give for “CCGATTAACATCACACATCCCCCTGATGTTAATCGGGTCTTGATTCGCTTGACGCTGCTG” here?
**A.** Its binding signal is 3.87 z-score.

**Q.** For “CCGATTAACATCAGGGATTCCCCTGATGTTAATCGGGTCTTGATTCGCTTGACGCTGCTG”, which binding signal is on record?
**A.** Its binding signal is 11.5 z-score.

**Q.** Which binding signal does the source give for “CCGATTAACATCAACACCCCCCTTGATGTTAATCGGGTCTTGATTCGCTTGACGCTGCTG” here?
**A.** Its binding signal is 5.24 z-score.

**Q.** “CCGATTAACATCAGGGAACACCCTGATGTTAATCGGGTCTTGATTCGCTTGACGCTGCTG” was tested. Which binding signal did it give?
**A.** Its binding signal is 7.15 z-score.
